A selection: hits, their analogues and other compounds. The true share with any hit is near 0.93%.
RPL19A-GFP yeast: RPL19A-GFP expression modulators in yeast, primary screen, cell-based, S. cerevisiae, multiplex flow cytometry, MLPCN; hit rate 0.3% among 330,000; percent response vs DMSO, % at 10 µM; S. cerevisiae RPL19A-GFP strain, 3 h; hits give low values;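 active = percent response vs DMSO below 50%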;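 note: median channel GFP fluorescence of the barcoded RPL19A-GFP strain; ratio of sample median GFP to plate DMSO average so 100% = DMSO; lower means less RPL19A-GFP as with rapamycin TOR inhibition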
AGP1 TOR yeast: modulators of AGP1-GFP expression in yeast TOR pathway, primary screen, cell-based, multiplex flow cytometry, S. cerevisiae, MLPCN library; 3 h; GFP as percent of DMSO wells; GFP response vs DMSO, % at 10 µM; hit rate 0.02% among 320,000;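 active = GFP response relative to DMSO above a set limit, near screen average plus 3 SD, cut at about 150% in these data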;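 note: median GFP channel fluorescence of the gated AGP1 strain per well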
MEP2 TOR yeast: modulators of MEP2-GFP levels in yeast, primary screen, S. cerevisiae, multiplex flow cytometry, MLPCN library; GFP response vs DMSO, % at 10 µM; AID 2016, 2009; S. cerevisiae MEP2-GFP strain, 3 h; 100% = DMSO control level; hit rate 0.51% among 330,000;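 active = GFP response versus DMSO above a set limit, roughly screen mean plus 3 SD, cut at about 180% in these data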;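 note: median GFP fluorescence of the barcode-gated MEP2-GFP cells per well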
LAP4 TOR yeast: modulators of LAP4-GFP expression in yeast, primary screen, S. cerevisiae, multiplex flow cytometry, MLPCN library; 3 h; median GFP as percent of DMSO wells; GFP response vs DMSO, % at 10 µM; hit rate 0.34% among 320,000; AID 2023, 2009;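 active = GFP response vs DMSO above a set limit, about the screen mean plus 3 SD, cut at about 150% in these data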
CIT2 TOR yeast: modulators of CIT2-GFP expression in yeast, primary screen, S. cerevisiae, GFP fusion, multiplex flow cytometry, MLPCN library; hit rate 0.065% among 320,000; GFP response vs DMSO, % at 10 µM; AID 2029, 2009; S. cerevisiae CIT2-GFP strain, 3 h; 100 means same as DMSO wells;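 active = GFP response relative to DMSO above a set limit, near the screen mean plus 3 SD, cut at about 150% in these data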;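 note: ratio of well median GFP fluorescence to mean of DMSO wells on the plate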
LAP4 cherry2: LAP4-GFP expression modulators in yeast, confirmation, cell-based, second cherry pick, flow cytometry. shares compounds with LAP4 TOR yeast. S. cerevisiae LAP4-GFP strain, 3 h. GFP response vs DMSO, % at 10 µM. hit rate 20% among 590. AID 2621, 2010;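 active = GFP signal as percent of the solvent control above about 150%, meaning raised reporter expression, limit read from the data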;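 note: ratio of well median GFP fluorescence to plate DMSO mean so 100% = DMSO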
MEP2 cherry2: modulators of MEP2-GFP levels in yeast, confirmation, S. cerevisiae, flow cytometry GFP, second cherry picks | GFP response vs DMSO, % at 10 µM | hit rate 10% among 590 | S. cerevisiae MEP2-GFP strain, 3 h | shares compounds with LAP4 TOR yeast;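 active = GFP signal above 150% of the solvent control wells, that is a rise of more than half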;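 note: median channel GFP fluorescence of all gated yeast cells per well; ratio of median GFP to plate DMSO average so 100% = DMSO level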
RPL19A GFP CP2: RPL19A-GFP modulators in TOR pathway yeast, confirmation, cell-based, S. cerevisiae, flow cytometry, second cherry pick; S. cerevisiae RPL19A-GFP strain, 3 h; hits give low values; 100% means same as DMSO wells; hit rate 3% among 590; shares compounds with LAP4 TOR yeast; AID 2623, 2010; GFP response vs DMSO, % at 10 µM;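 active = under 65% GFP response relative to DMSO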;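 note: median GFP channel fluorescence per well over the all cells gate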
CIT2 GFP CP2: modulators of CIT2-GFP expression in yeast, confirmation, flow cytometry, second cherry pick, single plex; shares compounds with LAP4 TOR yeast; S. cerevisiae CIT2-GFP strain, 3 h; DMSO control wells read 100%; GFP response vs DMSO, % at 10 µM; hit rate 8% among 590;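 active = GFP response vs DMSO above about 150%, limit read from the data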;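 note: median green fluorescence per well over all gated yeast cells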
AGP1 GFP CP2: AGP1-GFP expression modulators, hit retest, confirmation, cell-based, flow cytometry, S. cerevisiae, cherry pick set 2 | shares compounds with LAP4 TOR yeast | S. cerevisiae AGP1-GFP strain, 3 h | percent response vs DMSO, % at 10 µM | 590 tested, under 10 active | AID 2643, 2010;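 active = over 150 percent of DMSO response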;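 note: median GFP channel fluorescence over all cells without mother daughter split; sample median GFP divided by mean DMSO control so 100% equals DMSO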
s288c autofluor: compound autofluorescence in yeast s288c, dose response, artefact control for yeast TOR pathway GFP screen, s288c strain | 610 tested, under 10 active | S. cerevisiae s288c, 520 nm autofluorescence, flow cytometry, 3 h; hits give high values; zero means same as solvent-only cells | AID 2757, 2010 | fluorescence change (kMESF span) at 33 µM | shares compounds with LAP4 TOR yeast;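 active = fluorescence span over the dose series, or activity score, above about 33, limit read from the data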
s288c autofl DR: autofluorescence of compounds in yeast s288c, dose response, artefact control for yeast TOR pathway GFP screen, primary hits, KU SAR, s288c parental; shares compounds with LAP4 TOR yeast; S. cerevisiae s288c parental, compound autofluorescence, flow cytometry, 3 h; fluorescence change (span) at 33 µM; 110 tested, under 10 active; AID 488829, 2010;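 active = fluorescence change span, or the activity score built from it, above 25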
TORC1 bypass: wild-type yeast growth inhibition sparing TORC1 bypass cells, mechanism study for yeast TOR pathway GFP screen, BY4741 wild type, TORC1 bypass strain. growth rating (0-3) at 30 µM. shares compounds with LAP4 TOR yeast. S. cerevisiae BY4741 spot growth rating, 48-72 h; hits give low values. AID 504456, 2011. 120 tested, under 10 active;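 active = growth rating at most 1 for wild type yeast while the TORC1 bypass strain still grows fully, rated 3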
The depositor's hits bear a star; . = no result shown.

SMILES	RPL19A-GFP yeast	AGP1 TOR yeast	MEP2 TOR yeast	LAP4 TOR yeast	CIT2 TOR yeast	LAP4 cherry2	MEP2 cherry2	RPL19A GFP CP2	CIT2 GFP CP2	AGP1 GFP CP2	s288c autofluor	others
Cc1nnc(N2CCCC(C(=O)Nc3cc(F)ccc3F)C2)c2nn(-c3ccccc3)c(C)c12 (stereo not drawn)	105	106	103	100	107	.	.	.	.	.	.
COc1cc(/C=C/c2ccc3c(Br)cc(Br)c(O)c3n2)ccc1O	94	84	109	164*	88	.	.	.	.	.	3.6
N/C(Cc1ccc(Cl)cc1)=N\OC(=O)c1cccc2ccccc12	91	74	118	196*	125	.	.	.	.	.	1.7	s288c autofl DR=0.89;TORC1 bypass=3
O=c1c2sc(-c3ccccc3)cc2nc2n1CCCCC2	93	95	97	127	92	.	.	.	.	.	.
O=C(Nc1ccon1)Nc1ccccc1C(F)(F)F	108	94	100	76	97	.	.	.	.	.	.
O=C(NC(=S)Nc1ccccc1OC(F)F)c1ccc2c(c1)OCO2	95	93	95	93	93	.	.	.	.	.	.
CNc1nc(N)c([N+](=O)[O-])c(Nc2ccc(Cl)cc2)n1	.	.	.	.	.	.	.	.	.	.	.	s288c autofl DR=0.05;TORC1 bypass=3
O=C(CSCc1ccccc1)N=Nc1c(O)[nH]c2ccccc12	101	98	100	90	98	.	.	.	.	.	.
O=C(COC(=O)c1cnccn1)N=c1sccn1Cc1ccccc1Cl	88	97	93	88	83	.	.	.	.	.	.
Cn1c(=O)c(C(=O)NNC(=O)c2ccc(Br)cc2)c(O)c2ccccc21	64	72	128	127	90	162*	165*	79	81	86	2.5
CCOC(=O)Cn1c(CN2CCOCC2)nc2c1c(=O)n(C)c(=O)n2C	69	106	95	222*	101	108	119	101	115	99	.

Screens from PubChem BioAssay.
